From PubChem BioAssay (NCATS)
Inconclusive results are not listed. Calls of active or inactive are those of the source. Unless noted, calls come from the whole dose curve; as a rule, active = well fitted curve in the direction sought with a large enough effect; inconclusive = small, poorly fitted or top-dose-only effect, or another doubt; inactive = no such curve, though single readings can be large; an effect the other way counts as inactive or inconclusive.

Tests used:
[1] = Cytometric Cell-Based qHTS for Inhibitors of the mTORC1 Signaling Pathway in MEF (Tsc2-/-, p53-/-) Cells (AID 2660);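 note: Tsc2 and p53 null MEFs carrying empty vector with compound for 24 h; percent of cells above a phospho-rpS6 to PI ratio cutoff in each well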
Outline: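 Cells are plated, treated with compound for 24 hrs at 37 degree Celsius, then fixed, blocked and immunostained for phospho-rpS6 Ser235/236. Propidium iodide counterstain follows. Per-well % positive cells is derived from the PI-normalized phospho-S6 signal.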

[2] = High Content Imaging Cell-Based qHTS for Inhibitors of the mTORC1 Signaling Pathway in MEF (Tsc2-/-, p53-/-) Cells (AID 2666); details: at 38.3 µM (top of the series);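 note: percent of cells scored positive for phospho-rpS6 Ser235/236 immunostaining by imaging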
Outline: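 Cells were plated, dosed with compound after 24 hrs, and incubated another 24 hrs at 37 degree Celsius. Fixed cells were immunostained for phospho-rpS6 Ser235/236 and counterstained, and the normalized signal was scored as % active cells against rapamycin and DMSO controls.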

[3] = High Content Imaging Cell-Based qHTS for Inhibitors of the mTORC1 Signaling Pathway in MEF Cells (AID 2667);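 note: Tsc2-/- p53-/- MEFs stably re-expressing wild-type Tsc2 exposed 24 h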
Outline: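 Immunofluorescence for rpS6 phosphorylation in MEFs of Tsc2-/-, p53-/- background rescued with WT Tsc2. Compound exposure lasted 24 hrs. Inhibition was scored against rapamycin-treated control wells.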

[4] = Cytometry Cell-Based qHTS for Inhibitors of the mTORC1 Signaling Pathway in MEF cells (AID 2668);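 note: Tsc2-/- p53-/- mouse embryonic fibroblasts stably re-expressing wild-type Tsc2; percent cells positive for phospho-rpS6 Ser235/236 relative to propidium iodide stain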
Outline: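 Read-out: phospho-rpS6 Ser235/236 immunofluorescence normalized to propidium iodide intensity, scored as % active cells against a rapamycin (7.5 nM) threshold. Cells: Tsc2-/-, p53-/- MEFs stably expressing WT Tsc2, compound-treated 24 hrs at 37 degree Celsius.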

[5] = biological target: Lysosomal alpha-glucosidase (Homo sapiens) (UniProt P10253); experiment: Confirmation of Inhibitors and Activators of Purified Human alpha-Glucosidase (AID 2115; active = well fitted curve in either direction with a large enough effect)
Excerpt: NIH Chemical Genomics Center [NCGC]
NIH Molecular Libraries Probe Production centers Network [MLPCN]
Assay Submitter (PI): Wei Zheng
Alpha-glucosidase is responsible for hydrolysis of terminal, non-reducing 1,4-linked alpha-D-glucose residues with release of alpha-D-glucose. It is a lysosomal hydrolase that is required for the degradation of a small percentage (1-3%) of cellular glycogen in human. Deficiency of this enzyme results in glycogen-storage disease type II (GSDII), also referred to as Pompe disease, an autosomal recessive disorder. Structurally normal glycogen is accumulated in lysosomes and cytoplasm in affected patients, primarily in muscle tissues. Excessive glycogen storage within lysosomes may interrupt normal functioning of other organelles and leads to cellular injury. In turn, this leads to enlargement and dysfunction of the entire organ involved (eg, cardiomyopathy and muscle weakness). […]
This is a fluorogenic enzyme assay with 4-methylumbelliferyl-alpha-D-[…] as the substrate and human […] as the enzyme preparation. […] 4-methyllumbelliferone, can be excited at 365 nm and emits at 440 nm which can be detected by a standard fluorescence plate reader. […] The AC50 values were determined from concentration-response data modeled with the standard Hill equation. […]
(6) Detect the assay plate in a ViewLux plate reader (PerkinElmer) with Ex=365 nm and Em=440nm. […]

[6] = qHTS Assay for Identification of Small Molecule Inducers of Hypoxia Response (AID 2120; active = well fitted curve in the direction sought with a large enough effect in the signal ratio, with a control signal flat, not every such curve was filed as active; the % refers to the signal ratio)
Outline: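 HRE-bla ME-180 cells in Opti-MEM with 0.5% dialyzed FBS, pre-plated 4-5 h, then compound titration for 17 h at 37 degrees Celsius. CCF4 loaded 2.5 h at room temperature; 460/530 nm ratio gave %Activity and AC50 for induction.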

[7] = biological target: Ferritin light chain (Equus caballus) (UniProt P02791); experiment: qHTS Validation Assay for Identification of Novel General Anesthetics (AID 2323)
Sequence of Ferritin light chain (Equus caballus) (P02791 2-175 limits assumed): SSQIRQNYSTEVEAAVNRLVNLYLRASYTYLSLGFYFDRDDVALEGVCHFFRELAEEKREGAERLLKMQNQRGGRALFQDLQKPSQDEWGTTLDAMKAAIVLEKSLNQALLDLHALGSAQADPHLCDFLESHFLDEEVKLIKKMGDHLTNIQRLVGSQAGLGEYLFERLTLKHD
Outline: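 10 uM horse-spleen apoferritin + 1-AMA (50% saturated, PBS); cpd pin-transferred, 10 min RT. Ex 380/Em 535 nm endpoint. Activity normalized between free 1-AMA and 1-AMA/apoferritin; 4-parameter Hill fit of concentration-response.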

[8] = biological target: ATP-dependent DNA helicase Q1 (Homo sapiens) (UniProt P46063); experiment: qHTS Validation Assay for Inhibitors of RecQ-Like Dna Helicase 1 (RECQ1) (AID 2353)
Sequence of ATP-dependent DNA helicase Q1 (Homo sapiens) (P46063 whole entry, looked up): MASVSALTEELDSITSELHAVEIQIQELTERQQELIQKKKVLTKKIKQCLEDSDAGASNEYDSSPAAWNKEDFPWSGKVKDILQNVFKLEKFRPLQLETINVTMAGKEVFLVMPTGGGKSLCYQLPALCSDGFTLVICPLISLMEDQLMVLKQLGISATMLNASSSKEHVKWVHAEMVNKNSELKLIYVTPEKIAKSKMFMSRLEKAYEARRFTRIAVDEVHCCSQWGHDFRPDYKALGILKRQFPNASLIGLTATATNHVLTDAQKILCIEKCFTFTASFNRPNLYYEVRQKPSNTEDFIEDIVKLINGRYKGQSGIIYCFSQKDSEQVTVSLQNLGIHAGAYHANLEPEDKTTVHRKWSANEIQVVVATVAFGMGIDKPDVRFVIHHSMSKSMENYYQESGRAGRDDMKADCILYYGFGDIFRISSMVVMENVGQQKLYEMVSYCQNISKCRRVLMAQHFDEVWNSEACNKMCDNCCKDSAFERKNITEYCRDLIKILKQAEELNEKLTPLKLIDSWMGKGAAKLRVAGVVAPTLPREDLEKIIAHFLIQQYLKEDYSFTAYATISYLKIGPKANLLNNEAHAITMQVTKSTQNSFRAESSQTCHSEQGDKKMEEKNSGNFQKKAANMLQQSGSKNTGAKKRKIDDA
Excerpt: Survival of cells and the faithful propagation of the genome depend on elaborate mechanisms of detecting and repairing DNA damage. Treatment of advanced cancer relies on radiation therapy or chemotherapy, which kill cancer cells by causing extensive DNA damage. It is often found, that cancer cells develop resistance to therapy through enhanced activity of DNA repair functions; this has led to an increased interest in developing drugs that interfere with DNA repair, which could sensitize cancer cells to conventional therapy.
This validation qHTS assay pertains to human RECQ1, which is important in resolving abnormal DNA structures formed during replication or homologous recombination. Shutting down the expression of RECQ1 leads to chromosomal instability and higher radiation sensitivity in cultured cells.
The validation assay was a fluorescence quenching based kinetic qHTS for RECQ1 Helicase DNA unwinding. The activity was measured as ATP-dependent separation of a 20-bp DNA duplex extended by 30-nt single-stranded tails (forked duplex). The forked DNA substrate was tagged with rhodamine fluorophore (carboxytetramethyl rhodamine, TAMRA) and BHQ-2 (Black Hole Quencher 2) dark quencher. Strand separation results in an increase in the fluorescence of TAMRA (excitation 525 nm, emission 598 nm). […]

[9] = biological target: RecQ-like DNA helicase BLM (Homo sapiens) (UniProt P54132); experiment: qHTS Validation Assay for Inhibitors of Bloom's syndrome helicase (BLM) (AID 2364)
Sequence of RecQ-like DNA helicase BLM (Homo sapiens) (P54132 whole entry, looked up): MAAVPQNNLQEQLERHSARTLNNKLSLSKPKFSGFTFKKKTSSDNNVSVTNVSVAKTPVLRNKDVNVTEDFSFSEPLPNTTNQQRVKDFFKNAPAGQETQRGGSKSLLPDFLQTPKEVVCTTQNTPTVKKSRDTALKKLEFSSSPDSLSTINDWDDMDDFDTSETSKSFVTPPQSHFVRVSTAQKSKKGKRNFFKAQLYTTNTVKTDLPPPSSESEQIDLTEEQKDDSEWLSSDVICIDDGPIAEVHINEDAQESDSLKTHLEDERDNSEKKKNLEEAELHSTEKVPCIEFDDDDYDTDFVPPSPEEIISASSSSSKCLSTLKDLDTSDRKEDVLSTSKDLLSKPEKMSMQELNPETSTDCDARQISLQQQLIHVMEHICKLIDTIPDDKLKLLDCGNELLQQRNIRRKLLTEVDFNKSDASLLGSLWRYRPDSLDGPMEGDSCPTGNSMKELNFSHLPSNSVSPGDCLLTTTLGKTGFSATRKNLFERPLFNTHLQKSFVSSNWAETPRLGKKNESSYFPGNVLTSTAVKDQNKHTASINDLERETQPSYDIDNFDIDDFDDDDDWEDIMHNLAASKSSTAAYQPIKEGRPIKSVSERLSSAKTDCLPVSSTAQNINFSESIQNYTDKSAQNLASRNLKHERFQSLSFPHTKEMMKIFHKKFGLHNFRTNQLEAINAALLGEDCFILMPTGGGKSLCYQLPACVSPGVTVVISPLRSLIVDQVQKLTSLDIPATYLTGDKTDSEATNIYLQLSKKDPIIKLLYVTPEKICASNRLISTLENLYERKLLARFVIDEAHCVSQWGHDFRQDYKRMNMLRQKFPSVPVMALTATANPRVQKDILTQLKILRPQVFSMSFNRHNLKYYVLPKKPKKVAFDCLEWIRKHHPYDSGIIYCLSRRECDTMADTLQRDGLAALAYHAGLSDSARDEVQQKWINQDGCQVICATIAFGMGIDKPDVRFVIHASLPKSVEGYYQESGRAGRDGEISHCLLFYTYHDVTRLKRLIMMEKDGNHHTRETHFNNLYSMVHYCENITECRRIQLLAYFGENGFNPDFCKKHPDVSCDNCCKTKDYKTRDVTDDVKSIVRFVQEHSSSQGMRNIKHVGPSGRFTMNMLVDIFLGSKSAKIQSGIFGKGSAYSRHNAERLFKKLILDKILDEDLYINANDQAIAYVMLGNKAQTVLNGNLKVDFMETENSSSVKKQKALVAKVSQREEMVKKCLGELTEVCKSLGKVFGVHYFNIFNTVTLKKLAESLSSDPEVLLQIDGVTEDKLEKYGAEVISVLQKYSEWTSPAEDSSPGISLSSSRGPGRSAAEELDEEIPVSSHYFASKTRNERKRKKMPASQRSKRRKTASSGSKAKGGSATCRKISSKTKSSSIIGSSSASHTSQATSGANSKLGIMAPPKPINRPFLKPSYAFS
Outline: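 Forked 20-bp duplex substrate (200 nM, TAMRA/BHQ-2) plus 2 mM ATP added after 15 min compound preincubation with 50 nM enzyme, pH 8.0, poly(dI-dC) 2.5 ug/ml. Strand separation followed by fluorescence (525/598 nm) over 2 h, normalized to enzyme-free and DMSO controls.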

[10] = Validation screen for small molecules that induce DNA re-replication in MCF 10A normal breast cells (AID 463097); note: nearly all actives have a fitted effect of over 60% in size
Outline: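 250 MCF 10A cells/well; compound pin-transferred; 48 hr, 37 C, 5% CO2; Hoechst 40 min; imaged 405/500-530 nm. Hits = more high-intensity nuclei.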

CN=C(N)NCCC[C@H](N)C(=O)O
outcome [1]: inactive
outcome [2]: inactive
outcome [3]: inactive
outcome [4]: inactive

CCCCN1C[C@H](O)[C@@H](O)[C@H](O)[C@H]1CO
outcome [5]: inactive

NCCNc1cccc2ccccc12
outcome [6]: inactive

COc1ccc(C(Cl)=C(c2ccc(OC)cc2)c2ccc(OC)cc2)cc1
outcome [6]: inactive

COc1ccc(C(=O)c2ccccc2)c(O)c1
outcome [6]: inactive

COc1cc([C@H]2Oc3cc([C@H]4Oc5cc(O)cc(O)c5C(=O)[C@@H]4O)ccc3O[C@@H]2CO)ccc1O
outcome [6]: inactive

CCCCC(CC)COC(=O)c1ccc(N(C)C)cc1 (stereo not given)
outcome [6]: inactive

NC(=O)c1ccccc1O
outcome [6]: inactive

CC(C)(C)NC[C@H](O)COc1nsnc1N1CCOCC1
outcome [1]: inactive
outcome [2]: inactive
outcome [3]: inactive
outcome [4]: inactive

NC(N)=NCc1cccc(I)c1
outcome [7]: inactive
outcome [8]: inactive
outcome [9]: inactive
outcome [1]: inactive
outcome [2]: inactive
outcome [3]: inactive
outcome [4]: inactive
outcome [10]: inactive

CC(=O)OCC1=C(C(=O)O)N2C(=O)[C@@H](NC(=O)CSc3ccncc3)[C@H]2SC1
outcome [7]: inactive
outcome [9]: inactive
outcome [10]: inactive

CCOc1ccccc1C(N)=O
outcome [6]: inactive

OC[C@H]1O[C@@H]2O[C@H]3[C@H](O)[C@@H](O)[C@@H](O[C@H]4[C@H](O)[C@@H](O)[C@@H](O[C@H]5[C@H](O)[C@@H](O)[C@@H](O[C@H]6[C@H](O)[C@@H](O)[C@@H](O[C@H]7[C@H](O)[C@@H](O)[C@@H](O[C@H]8[C@H](O)[C@@H](O)[C@@H](O[C@H]1[C@H](O)[C@H]2O)O[C@@H]8CO)O[C@@H]7CO)O[C@@H]6CO)O[C@@H]5CO)O[C@@H]4CO)O[C@@H]3CO
outcome [6]: inactive

C/C=C/c1ccc(O)c(OC)c1
outcome [6]: inactive

CCOC(=O)[C@H](CCc1ccccc1)N[C@@H](C)C(=O)N1[C@H](C(=O)O)C[C@H]2CCCC[C@@H]21
outcome [1]: inactive
outcome [2]: inactive
outcome [3]: inactive
outcome [4]: inactive

O=C(O)c1ccc(S(=O)(=O)N(Cl)Cl)cc1
outcome [6]: inactive

CCOc1ccc(NC(C)=O)cc1
outcome [6]: inactive
